Experimental data from PubChem BioAssay.
Results filed as inconclusive are left out. Activity calls are given as the source filed them.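 How the source made its calls, unless noted: active means differentiation response of at least 50%, scaled between solvent and reference control, from cells with both markers; inactive means the rest.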

Assays:
[1] = yeast TOR pathway RPL19A-GFP modulators, primary screen, cell-based, S. cerevisiae, multiplex flow cytometry (AID 1862; in the data active means percent of DMSO control GFP below about 86%;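 further: lower values mimic rapamycin by blocking the RPL19A rise seen in DMSO cells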); settings: S. cerevisiae RPL19A-GFP strain, flow cytometry fluorescence, 3 h; at 10 µM; stronger effect = lower value
[2] = modulators of MEP2-GFP levels in yeast, primary screen, S. cerevisiae, multiplex flow cytometry (AID 1867;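 active means GFP response, as percent of the DMSO control, above the screen-wide mean plus 3 SD, about 139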;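 further: median GFP channel fluorescence of barcode-gated MEP2-GFP cells measured by flow cytometry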); settings: S. cerevisiae MEP2-GFP strain, 3 h, at 10 µM, stronger effect = higher value, 100% means same as DMSO wells
[3] = modulators of CIT2-GFP expression in yeast, primary screen, S. cerevisiae, GFP fusion, multiplex flow cytometry (AID 1870;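 active means percent response above a set limit, the screen-wide mean plus 3 SD, cut at about 130% in these data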;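 further: barcoded CIT2-GFP strain pooled with four other GFP strains with rapamycin as positive control; median GFP fluorescence per well over plate mean of DMSO wells so 100% = DMSO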); settings: 3 h, at 10 µM, stronger effect = higher value
[4] = modulators of LAP4-GFP expression in yeast, primary screen, S. cerevisiae, multiplex flow cytometry (AID 1873;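 active means GFP signal, as percent of the solvent control, above the screen mean plus 3 SD, about 149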); settings: 3 h, at 10 µM, stronger effect = higher value
[5] = modulators of AGP1-GFP expression in yeast TOR pathway, primary screen, cell-based, multiplex flow cytometry, S. cerevisiae (AID 1887;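 active means GFP signal above the screen-wide mean plus 3 SD, that is over about 124.5% of the solvent control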;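 further: AGP1-GFP fusion strain of S. cerevisiae within a five-strain barcoded multiplex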); settings: 3 h, at 10 µM, stronger effect = higher value
[6] = RPL19A-GFP modulators, yeast TOR pathway, confirmation, cell-based, S. cerevisiae, flow cytometry, cherry picks, mother/daughter gates (AID 2270;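 active means GFP response below 50% of the DMSO control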); settings: S. cerevisiae RPL19A-GFP strain, 3 h, at 10 µM, stronger effect = lower value, 100 = same GFP as DMSO wells
[7] = LAP4-GFP expression modulators in yeast, confirmation, cell-based, cherry picks, flow cytometry, mother/daughter gates (AID 2271;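 active means GFP response above 150% of the DMSO control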;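 further: ratio of sample to DMSO plate mean so 100% equals DMSO level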); settings: S. cerevisiae LAP4-GFP strain, 3 h, at 10 µM, stronger effect = higher value, 100 means same as DMSO control
[8] = modulators of MEP2-GFP levels in yeast, confirmation, S. cerevisiae, flow cytometry GFP, cherry picks (AID 2272;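 active means GFP response above 150% of the DMSO control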;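 further: ratio of well signal to plate DMSO mean so 100% equals DMSO level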); settings: S. cerevisiae MEP2-GFP strain, 3 h, at 10 µM, stronger effect = higher value
[9] = modulators of CIT2-GFP expression in yeast, confirmation, S. cerevisiae, GFP fusion, cherry picks, mother/daughter gates (AID 2274;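 active means GFP response above 150% of the DMSO level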); settings: S. cerevisiae CIT2-GFP strain, flow cytometry, 3 h, at 10 µM, stronger effect = higher value
[10] = inhibitors of CD8+ T cell-vesicle binding, pilot screen, LFA-1/ICAM-1 modulator project, MLPCN validation set, flow cytometry (AID 2523;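 active means response below a set limit, under 55% cells CD8-positive and vesicle-bound, and CD8 cells' 90th-percentile brightness under 279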;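 on vesicle binding response: mean PE anti-B7-1 fluorescence of CD8+ cells relative to row control; 100% = QL9-loaded vesicles with DMSO vehicle in the same plate row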); settings: 2C mouse CD8+ T cells, at 7 µM, stronger effect = lower value; double positive events: measured here: CD8+/vesicle+ event percentage
[11] = target: Integrin beta-1 (Homo sapiens) + Integrin alpha-4 (Homo sapiens) (UniProt P13612+P05556); assay: inhibition of HUTS-21 binding to VLA-4, pilot screen, VLA-4 allosteric modulator project, U937 cells, HUTS-21 mAb, flow cytometry, validation set (AID 2674;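 active means inhibition above 50%, about 3 SD of the validation set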;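 further: antibody binding induced by the VLA-4 ligand LDV present at three times its Kd; 0% = LDV ligand with antibody and no compound and 100% = antibody without LDV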); settings: HUTS-21 LIBS mAb binding, at 6.7 µM, stronger effect = higher value, binding induced by LDV ligand
[12] = superoxide lowering in aged yeast cells, pilot screen, validation compound set (AID 2706;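 active means superoxide response below 65% of plate, a cut near 3 SD across the whole screen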;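 further: yeast exposed to compound for one week at 30 degrees C before staining; 100% = mean of all compound wells on the same plate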); settings: S. cerevisiae aging, superoxide DHE fluorescence; at 10 µM; stronger effect = lower value
[13] = target: Beta-adrenergic receptor kinase 1 (Homo sapiens) (UniProt P25098); assay: GRK2 binders displacing RNA aptamer, biochemical, validation, human GRK2, bead flow cytometry (AID 488806;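 active means aptamer binding inhibition above 30%, about 3 SD of noise from non-fluorescent compounds; inactive means inhibition at or below 30%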); settings: bead-bound GRK2, FAM-aptamer displacement, at 10 µM, stronger effect = higher value
[14] = target: Beta-2 adrenergic receptor (Homo sapiens) (UniProt P07550); assay: beta2AR agonists driving receptor internalization, pilot screen, cell-based, FAP fluorogen, flow cytometry, validation set (AID 504459;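 active means percent response above 42, roughly 3 SD of non-fluorescent test compounds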;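 further: agonist-driven loss of surface beta2AR via internalization measured by FAP dye flow cytometry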); settings: Am2.2-beta2AR cells, FAP surface receptor flow cytometry; at 10 µM; stronger effect = higher value
[15] = target: AP-2 complex subunit beta (Homo sapiens) (UniProt P63010); assay: inhibitors of arrestin peptide binding to AP2, pilot screen, biochemical, validation set, GST-AP2 beads, flow cytometry (AID 504541;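 active means inhibition above 54%, about 3 SD of non-fluorescent compounds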;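 further: AP2 carries R879A mutation and is captured from E. coli lysate; bead-bound FITC arrestin peptide fluorescence measuring arrestin peptide binding to AP2; 0% = DMSO wells and 100% = excess unlabeled arrestin peptide control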); settings: FITC arrestin peptide, at 10 µM, stronger effect = higher value, AP2 beta2 appendage fragment, R879A mutant
[16] = yeast V-ATPase proton transport modulators, S. cerevisiae, pHLuorin, HTS validation (AID 504600; in the data active means response above about 15%;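 further: plate controls were DMSO for no effect and reference compound for full effect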); settings: S. cerevisiae pHLuorin cytosolic pH, at 10 µM, stronger effect = higher value
[17] = tested on: anti-desmoglein-3 scFv antibody binding to human DSG3; assay: inhibitors of anti-DSG3 scFv binding to DSG3, pilot screen, biochemical, validation compound set, bead-based, flow cytometry (AID 588368;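 active means binding below the plate cutoff, the plate median minus 3 SD, with a reading above zero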;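 further: signal is the median channel fluorescence of bead-bound GFP antibody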); settings: Protein G beads, DSG3-Fc, scFv-GFP binding, at 10 µM, stronger effect = lower value
[18] = inhibitors of fungal efflux pumps CDR1, CDR2, MDR1, pilot screen, validation compound set, multiplex, phenotypic (AID 588506;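 active means efflux inhibition above 0.42, the validation set average plus 4 SD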;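 further: Nile Red retained in cells so higher fluorescence means more efflux inhibition; 0 = negative control wells and 1 = enniatin B 25 µM full block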); settings: S. cerevisiae pump-expressing triplex, Nile Red efflux flow cytometry; at 10 µM; stronger effect = higher value; the pumps come from Candida albicans
[19] = target: ATP-binding cassette sub-family B member 6 (Homo sapiens) (UniProt Q9NP58); assay: ABCB6 transporter inhibitors, pilot screen, K562-ABCB6 cells, flow cytometry, validation set (AID 588550;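 active means inhibition above the screen-wide mean plus 3 SD, about 51%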;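 further: 0% = DMSO wells and 100% = benzethonium chloride 70 µM positive control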); settings: K562-ABCB6 porphyrin accumulation, 1 h, at 10 µM, stronger effect = higher value
[20] = promoters of myeloid differentiation in arrested cells, primary screen, cell-based, GFP/MAC1 double positive, flow cytometry, validation set (AID 588685); settings: ER-HoxA9 marrow cells, stronger effect = higher value, normalized: vehicle 0, fulvestrant 100;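 further: compound exposure lasts four days before antibody staining and flow analysis; 0% = DMSO wells and 100% = 5 µM fulvestrant positive control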
[21] = measured here: daughter cell gate
[22] = measured here: mother cell gate
[23] = measured here: daughter cell gate response
[24] = measured here: mother cell gate response

Sequence of AP-2 complex subunit beta (Homo sapiens) (P63010 whole entry, looked up, the tested form may be a part, one chain of several): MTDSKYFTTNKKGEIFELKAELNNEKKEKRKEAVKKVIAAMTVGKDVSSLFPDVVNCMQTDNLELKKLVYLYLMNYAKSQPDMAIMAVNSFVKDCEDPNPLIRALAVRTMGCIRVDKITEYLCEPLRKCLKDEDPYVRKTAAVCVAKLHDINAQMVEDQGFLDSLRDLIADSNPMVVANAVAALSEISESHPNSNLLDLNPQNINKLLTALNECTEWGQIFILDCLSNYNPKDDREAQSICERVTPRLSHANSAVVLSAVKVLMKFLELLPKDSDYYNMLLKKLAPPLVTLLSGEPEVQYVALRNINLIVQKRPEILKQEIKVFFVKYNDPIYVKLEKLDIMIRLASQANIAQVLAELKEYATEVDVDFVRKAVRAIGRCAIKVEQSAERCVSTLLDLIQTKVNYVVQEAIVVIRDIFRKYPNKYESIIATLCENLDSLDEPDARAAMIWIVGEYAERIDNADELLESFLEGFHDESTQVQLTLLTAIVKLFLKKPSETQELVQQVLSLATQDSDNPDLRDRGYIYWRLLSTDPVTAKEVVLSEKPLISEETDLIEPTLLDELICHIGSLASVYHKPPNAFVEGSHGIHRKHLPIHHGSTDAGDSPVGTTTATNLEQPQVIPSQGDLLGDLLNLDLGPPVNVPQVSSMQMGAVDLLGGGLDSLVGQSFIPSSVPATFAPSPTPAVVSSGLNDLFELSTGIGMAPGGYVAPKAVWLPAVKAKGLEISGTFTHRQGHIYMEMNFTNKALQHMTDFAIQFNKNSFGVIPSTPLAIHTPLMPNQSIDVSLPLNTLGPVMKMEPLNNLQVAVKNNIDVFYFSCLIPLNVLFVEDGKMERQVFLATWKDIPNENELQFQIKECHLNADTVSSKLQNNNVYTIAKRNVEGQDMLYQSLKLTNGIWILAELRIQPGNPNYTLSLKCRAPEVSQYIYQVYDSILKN
Sequence of ATP-binding cassette sub-family B member 6 (Homo sapiens) (Q9NP58 whole entry, looked up): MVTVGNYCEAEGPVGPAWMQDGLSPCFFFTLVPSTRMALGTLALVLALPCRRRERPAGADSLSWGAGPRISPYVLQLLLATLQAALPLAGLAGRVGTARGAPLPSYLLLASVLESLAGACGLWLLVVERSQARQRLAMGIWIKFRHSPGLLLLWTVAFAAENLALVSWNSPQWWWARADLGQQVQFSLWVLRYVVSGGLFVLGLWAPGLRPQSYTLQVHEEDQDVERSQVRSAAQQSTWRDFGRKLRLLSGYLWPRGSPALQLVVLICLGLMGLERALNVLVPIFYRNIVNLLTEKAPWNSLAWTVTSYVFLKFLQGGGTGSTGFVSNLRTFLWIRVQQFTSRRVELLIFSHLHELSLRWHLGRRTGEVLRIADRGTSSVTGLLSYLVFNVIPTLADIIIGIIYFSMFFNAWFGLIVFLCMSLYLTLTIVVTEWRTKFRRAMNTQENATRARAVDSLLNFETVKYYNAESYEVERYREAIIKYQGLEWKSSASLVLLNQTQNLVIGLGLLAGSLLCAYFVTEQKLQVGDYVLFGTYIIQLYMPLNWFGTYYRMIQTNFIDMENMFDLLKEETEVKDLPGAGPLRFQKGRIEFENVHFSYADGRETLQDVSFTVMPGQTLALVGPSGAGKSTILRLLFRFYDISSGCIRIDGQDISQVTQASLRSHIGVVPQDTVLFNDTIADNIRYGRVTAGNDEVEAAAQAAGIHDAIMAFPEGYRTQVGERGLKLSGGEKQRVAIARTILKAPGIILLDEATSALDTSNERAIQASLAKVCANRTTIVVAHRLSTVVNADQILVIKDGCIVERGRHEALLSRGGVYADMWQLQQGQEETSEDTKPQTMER
Sequence of Integrin beta-1 (Homo sapiens) + Integrin alpha-4 (Homo sapiens) (P05556 whole entry, looked up): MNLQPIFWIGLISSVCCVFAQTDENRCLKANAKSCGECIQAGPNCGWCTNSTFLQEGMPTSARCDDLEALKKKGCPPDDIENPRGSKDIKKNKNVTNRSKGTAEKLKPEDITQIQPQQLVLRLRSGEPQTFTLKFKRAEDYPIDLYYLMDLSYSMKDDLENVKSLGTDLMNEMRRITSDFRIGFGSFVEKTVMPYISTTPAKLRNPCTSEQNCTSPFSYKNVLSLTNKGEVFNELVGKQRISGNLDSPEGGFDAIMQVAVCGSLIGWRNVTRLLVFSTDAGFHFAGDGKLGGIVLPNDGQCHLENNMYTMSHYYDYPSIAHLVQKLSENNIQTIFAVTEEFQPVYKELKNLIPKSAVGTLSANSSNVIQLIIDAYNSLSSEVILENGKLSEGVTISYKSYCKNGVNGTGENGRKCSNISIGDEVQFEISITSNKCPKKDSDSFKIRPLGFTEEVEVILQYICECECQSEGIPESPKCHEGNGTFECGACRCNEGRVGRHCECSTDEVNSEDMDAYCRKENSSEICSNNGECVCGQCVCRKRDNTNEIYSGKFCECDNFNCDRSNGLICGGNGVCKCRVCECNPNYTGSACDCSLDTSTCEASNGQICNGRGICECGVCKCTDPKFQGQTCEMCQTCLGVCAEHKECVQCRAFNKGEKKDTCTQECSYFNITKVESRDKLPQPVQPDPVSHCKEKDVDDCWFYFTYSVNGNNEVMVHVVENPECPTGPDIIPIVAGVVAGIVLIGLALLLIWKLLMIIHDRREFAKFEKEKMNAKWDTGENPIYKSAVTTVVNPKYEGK
Sequence of Integrin beta-1 (Homo sapiens) + Integrin alpha-4 (Homo sapiens) (P13612 whole entry, looked up): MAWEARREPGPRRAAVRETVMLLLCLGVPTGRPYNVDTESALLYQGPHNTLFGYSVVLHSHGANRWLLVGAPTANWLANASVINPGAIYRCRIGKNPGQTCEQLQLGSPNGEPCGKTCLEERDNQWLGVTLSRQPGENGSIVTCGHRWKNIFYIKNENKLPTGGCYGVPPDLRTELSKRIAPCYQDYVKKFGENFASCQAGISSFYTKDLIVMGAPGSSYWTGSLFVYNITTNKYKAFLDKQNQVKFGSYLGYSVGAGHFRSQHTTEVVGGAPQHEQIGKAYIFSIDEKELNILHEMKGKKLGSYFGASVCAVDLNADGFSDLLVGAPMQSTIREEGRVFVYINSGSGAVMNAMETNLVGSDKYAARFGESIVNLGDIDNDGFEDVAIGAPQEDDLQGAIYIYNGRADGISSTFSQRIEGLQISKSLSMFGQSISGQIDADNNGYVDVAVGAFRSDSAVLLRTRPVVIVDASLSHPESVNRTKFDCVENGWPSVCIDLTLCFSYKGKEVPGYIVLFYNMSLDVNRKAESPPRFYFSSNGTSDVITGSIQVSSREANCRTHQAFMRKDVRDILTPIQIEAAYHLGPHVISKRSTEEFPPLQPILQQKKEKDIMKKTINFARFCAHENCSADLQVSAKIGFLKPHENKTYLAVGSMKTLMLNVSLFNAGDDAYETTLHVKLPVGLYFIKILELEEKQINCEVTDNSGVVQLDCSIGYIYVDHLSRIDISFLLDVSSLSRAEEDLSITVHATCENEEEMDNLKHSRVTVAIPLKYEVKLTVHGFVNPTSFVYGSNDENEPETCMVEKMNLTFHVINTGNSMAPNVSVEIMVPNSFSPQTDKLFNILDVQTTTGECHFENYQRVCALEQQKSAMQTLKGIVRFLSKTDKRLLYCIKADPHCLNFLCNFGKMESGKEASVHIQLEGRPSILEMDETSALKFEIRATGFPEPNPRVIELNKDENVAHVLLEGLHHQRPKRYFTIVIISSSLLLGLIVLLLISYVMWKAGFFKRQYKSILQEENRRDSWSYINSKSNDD
Sequence of Beta-2 adrenergic receptor (Homo sapiens) (P07550 whole entry, looked up): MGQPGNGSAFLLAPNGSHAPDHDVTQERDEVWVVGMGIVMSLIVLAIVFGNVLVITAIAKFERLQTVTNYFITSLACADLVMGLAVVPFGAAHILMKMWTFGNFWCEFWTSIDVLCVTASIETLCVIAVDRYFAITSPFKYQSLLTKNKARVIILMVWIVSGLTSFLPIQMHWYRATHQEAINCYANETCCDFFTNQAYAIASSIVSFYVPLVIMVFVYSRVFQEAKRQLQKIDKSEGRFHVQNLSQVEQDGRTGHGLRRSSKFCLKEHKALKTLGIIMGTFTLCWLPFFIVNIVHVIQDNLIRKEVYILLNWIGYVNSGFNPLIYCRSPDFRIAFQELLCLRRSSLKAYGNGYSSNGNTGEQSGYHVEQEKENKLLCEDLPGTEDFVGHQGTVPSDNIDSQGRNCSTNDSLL
Sequence of Beta-adrenergic receptor kinase 1 (Homo sapiens) (P25098 whole entry, looked up): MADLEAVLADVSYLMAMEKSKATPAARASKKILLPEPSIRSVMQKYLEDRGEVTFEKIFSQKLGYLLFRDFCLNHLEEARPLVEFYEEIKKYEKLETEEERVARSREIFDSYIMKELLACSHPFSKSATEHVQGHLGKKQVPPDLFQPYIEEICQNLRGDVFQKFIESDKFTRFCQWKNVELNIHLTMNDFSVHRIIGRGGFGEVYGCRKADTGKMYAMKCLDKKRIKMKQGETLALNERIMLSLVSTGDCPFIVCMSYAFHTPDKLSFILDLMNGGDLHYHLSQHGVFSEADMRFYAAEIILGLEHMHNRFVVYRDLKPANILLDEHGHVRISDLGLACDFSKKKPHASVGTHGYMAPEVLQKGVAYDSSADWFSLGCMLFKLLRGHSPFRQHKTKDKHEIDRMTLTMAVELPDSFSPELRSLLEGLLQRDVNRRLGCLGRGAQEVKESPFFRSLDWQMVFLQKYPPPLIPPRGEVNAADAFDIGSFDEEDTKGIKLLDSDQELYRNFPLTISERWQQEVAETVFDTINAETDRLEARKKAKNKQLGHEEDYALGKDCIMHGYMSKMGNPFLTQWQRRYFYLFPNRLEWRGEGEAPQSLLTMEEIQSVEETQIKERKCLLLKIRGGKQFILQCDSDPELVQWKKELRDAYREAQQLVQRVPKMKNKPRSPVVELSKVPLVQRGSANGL

O=C(O)Cc1ccc(-c2ccccc2)cc1
114%: GFP response relative to DMSO [7, 24]
93.3%: GFP response vs DMSO [6, 21]
91.5%: GFP response, % of DMSO [9, 21]
inactive: percent of DMSO control GFP [1] 89.4% | GFP response vs DMSO [2] 96.3% | percent response of DMSO control [3] 65.4% | GFP response, % of DMSO [5] 76.9% | GFP response vs DMSO [6] 96.5% | GFP response relative to DMSO [7] 115% | GFP response vs DMSO [8] 102% | GFP response, % of DMSO [9] 102% | vesicle binding response [10] 5570% | inhibition [11] 2.3% | superoxide response (% of plate) [12] 118% | aptamer binding inhibition [13] 3% | response [14] 2.38% | inhibition [15] 22.4% | response [16] -1.1% | binding (% of control) [17] 99.5% | efflux inhibition (fraction of control) [18] -0.42 | inhibition [19] 8% | differentiation response [20] -24.8%
116%: GFP response relative to DMSO [7, 23]
65.8%: double positive events [10]
103%: GFP response, % of DMSO [9, 22]
active: GFP response vs DMSO [4] 196%
95.9%: GFP response vs DMSO [6, 22]

CN(C)CCN(Cc1ccccc1)c1ccccn1
inactive: percent of DMSO control GFP [1] 94.8% | percent response of DMSO control [3] 97.9% | GFP response vs DMSO [4] 85.3% | GFP response, % of DMSO [5] 93.3% | GFP response vs DMSO [6] 96.8% | GFP response relative to DMSO [7] 101% | GFP response vs DMSO [8] 100% | GFP response, % of DMSO [9] 98.3% | vesicle binding response [10] 269% | inhibition [11] -6.15% | superoxide response (% of plate) [12] 95.6% | aptamer binding inhibition [13] 1% | response [14] 1.51% | inhibition [15] 49.6% | response [16] -5.5% | binding (% of control) [17] 103% | differentiation response [20] -1.64%
98.5%: GFP response, % of DMSO [9, 22]
99.1%: GFP response, % of DMSO [9, 21]
97.9%: GFP response vs DMSO [6, 22]
active: GFP response vs DMSO [2] 140% | efflux inhibition (fraction of control) [18] 0.48 | inhibition [19] 113%
99.2%: GFP response relative to DMSO [7, 23]
62.3%: double positive events [10]
99.3%: GFP response relative to DMSO [7, 24]
98.1%: GFP response vs DMSO [6, 21]

N=c1nc(N2CCCCC2)cc(N)n1O
103%: GFP response, % of DMSO [9, 21]
101%: GFP response relative to DMSO [7, 23]
99.3%: GFP response relative to DMSO [7, 24]
inactive: percent of DMSO control GFP [1] 90.9% | percent response of DMSO control [3] 107% | GFP response vs DMSO [4] 86.4% | GFP response, % of DMSO [5] 90.1% | GFP response vs DMSO [6] 97.4% | GFP response relative to DMSO [7] 101% | GFP response vs DMSO [8] 98.3% | GFP response, % of DMSO [9] 99.7% | vesicle binding response [10] 117% | inhibition [11] 16.2% | superoxide response (% of plate) [12] 89.4% | aptamer binding inhibition [13] 2% | response [14] -8.64% | inhibition [15] 33.9% | response [16] -5.96% | binding (% of control) [17] 98.5% | efflux inhibition (fraction of control) [18] 0.37 | differentiation response [20] 8.19%
99.7%: GFP response, % of DMSO [9, 22]
59.7%: double positive events [10]
97.4%: GFP response vs DMSO [6, 21] | GFP response vs DMSO [6, 22]
active: GFP response vs DMSO [2] 143% | inhibition [19] 115%
